Rows were chosen to be rich in hits. Some 6.9% of all compounds tested hit in one or more screens of this group.
KB-V1 MDR tox – qHTS assay for MDR1-selective chemotherapeutics: Primary screen using the drug-selected MDR subline cells KB-V1. actives 3.4% (n = 400,000). AID 1347076, 2019. KB-V1 MDR cells viability, CellTiter-Glo, 72 h. Potency, µM (top dose mostly 46.1 µM), usual class: cytotoxic; further: nearly all actives have a fitted effect of over 60% in size
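Luminescent ATP read-out (CellTiter-Glo, 10 min) measures survival of drug-selected KB-V1 MDR cells after 72 h, 37 degrees C compound exposure. Medium: phenol-red-free DMEM, 10% FBS. Values from fitted concentration-response curves.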
Giardia kill – Small Molecules that selectively kill Giardia lamblia: qHTS | Giardia lamblia trophozoite viability | activity change, % at 7.66 µM, hits read low | actives 0.15% (n = 340,000) | AID 540267, 2011; in the data active means activity change below about -80%; inconclusive means between about -30% and that limit;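 further: parasites exposed to compound for two days anaerobically before the ATP read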
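Giardia lamblia trophozoites (100 cells/well) were incubated with compounds for 48 h at 37 deg C under anaerobic conditions. Viability was read as ATP content by one-step luminescence after 15-30 min at room temperature.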
MCF10A rereplic – A quantitative high throughput screen for small molecules that induce DNA re-replication in MCF 10a normal breast cells. AID 624296, 2012. Potency, µM (titrated, usually from 46.1 µM), usual class: activators. actives 2.9% (n = 350,000). MCF 10A DNA re-replication, Hoechst nuclear intensity, 48 h; further: nearly all actives have a fitted effect of over 50% in size
S-ASM inh – Inhibitors of Secretory Acid Sphingomyelinase (S-ASM): qHTS. actives 0.006% (n = 340,000). placental ASM, HMU-PC fluorogenic substrate, 60 min. AID 504937, 2011. Potency, µM (series often up to 57.5 µM), most hits filed as inhibitors
Target sequence (P17405 47-631 limits assumed): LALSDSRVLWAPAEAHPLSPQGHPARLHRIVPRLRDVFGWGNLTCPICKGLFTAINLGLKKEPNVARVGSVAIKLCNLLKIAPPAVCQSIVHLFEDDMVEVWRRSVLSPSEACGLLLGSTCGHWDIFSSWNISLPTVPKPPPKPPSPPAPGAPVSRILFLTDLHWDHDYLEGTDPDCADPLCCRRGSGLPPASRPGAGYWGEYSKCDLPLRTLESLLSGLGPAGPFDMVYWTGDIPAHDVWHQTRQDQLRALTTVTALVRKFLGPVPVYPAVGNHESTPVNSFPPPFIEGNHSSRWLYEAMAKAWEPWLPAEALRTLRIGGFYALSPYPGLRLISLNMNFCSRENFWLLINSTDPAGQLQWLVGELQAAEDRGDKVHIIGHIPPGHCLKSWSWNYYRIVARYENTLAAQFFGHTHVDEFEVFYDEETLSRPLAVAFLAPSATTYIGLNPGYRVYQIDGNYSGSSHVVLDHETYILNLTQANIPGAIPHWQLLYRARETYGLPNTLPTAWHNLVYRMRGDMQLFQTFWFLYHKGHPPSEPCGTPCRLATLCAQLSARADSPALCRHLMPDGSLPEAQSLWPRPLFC
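Human placenta-derived ASM enzyme was preincubated with compound for 10 minutes at room temperature, then given fluorogenic substrate HMU-PC0 (9 uM final) for 60 minutes at 37 °C; a pH 10 stop preceded fluorescence reading at Ex 386/Em 447 nm.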
KB-3-1 tox – qHTS assay for MDR1-selective chemotherapeutics: Primary screen using the parental adenocarcinoma cell KB-3-1; KB-3-1 viability, CellTiter-Glo ATP luminescence, 72 h; Potency, µM (titrated, usually from 46.1 µM), most hits filed as cytotoxic; actives 1.4% (n = 400,000); AID 1347075, 2019; further: nearly all actives have a fitted effect of over 60% in size
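Here the drug-naive KB-3-1 line serves as comparator for MDR sub-line selectivity; cells received compound titrations, 72 h at 37 °C, then CellTiter-Glo readout.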
SW480 rerep – A quantitative high throughput screen for small molecules that induce DNA re-replication in SW480 colon adenocarcinoma cells. SW480 DNA re-replication, Hoechst DNA content imaging, 48 h. Potency, µM (top dose mostly 46.1 µM), hits mostly activators. actives 1.8% (n = 340,000). AID 624297, 2012; further: nearly all actives have a fitted effect of over 55% in size
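First, 250 cells per well were seeded. Next, compound or vehicle (23 nL) was pinned in, plates sat 48 hr at 37 C. Finally Hoechst was added for 40 min before fluorescence scanning.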
Numbers stand for hits; ! = repeats disagree. Unless noted, the call rests on the fitted dose curve; in most records, active means well fitted curve in the direction sought with a large enough effect; inconclusive means small, poorly fitted or top-dose-only effect, or another doubt; inactive means no such curve, though single readings can be large; an effect the other way counts as inactive or inconclusive.

Cc1ccc(OCC(=O)NNC(=O)c2ccoc2C)c(Br)c1 was read as KB-V1 MDR tox inactive, Giardia kill inactive, MCF10A rereplic inactive, S-ASM inh inactive, KB-3-1 tox inactive and SW480 rerep inactive.
Screening COc1ccc(C(=O)C=CNNC(=O)c2ccc(Cl)cc2)cc1 returned KB-V1 MDR tox inconclusive, Giardia kill inactive, MCF10A rereplic 5.8µM, S-ASM inh inactive, KB-3-1 tox inconclusive and SW480 rerep 3.66µM.
`O=C(/C=C/Nc1ccc([N+](=O)[O-])cc1Br)c1cccc2ccccc12` gave KB-V1 MDR tox inactive, Giardia kill inactive, MCF10A rereplic inactive, S-ASM inh inactive, KB-3-1 tox 23.1µM and SW480 rerep inconclusive.
`O=C(COC(=O)c1c2c(nc3ccccc13)/C(=C\c1ccco1)CC2)NC1CCCC1` gave Giardia kill inactive, MCF10A rereplic inconclusive, S-ASM inh inactive and SW480 rerep 6.51µM.
For Cc1oc(-c2ccccc2F)nc1CN1CCC(C(=O)NC2CCCc3ccccc32)CC1 (centres undefined) the results were KB-V1 MDR tox 8.2µM, Giardia kill inactive, MCF10A rereplic inactive, S-ASM inh inactive, KB-3-1 tox inactive and SW480 rerep inactive.
CCC/C(O)=C1\C(=O)CC(c2ccccc2)CC1=NCCc1c(C)[nH]c2ccccc12 (centres undefined) was read as KB-V1 MDR tox inactive, Giardia kill inactive, MCF10A rereplic inactive, S-ASM inh inactive, KB-3-1 tox inactive and SW480 rerep inactive.
`NS(=O)(=O)c1ccc(Sc2nc3ccccc3s2)c([N+](=O)[O-])c1` gave KB-V1 MDR tox inconclusive, Giardia kill inactive, MCF10A rereplic 5.8µM, S-ASM inh inactive, KB-3-1 tox inactive and SW480 rerep inactive.
For CCC(C)NC(=O)c1ccccc1NC(=O)c1ccc(CSc2ccccc2)cc1 (centres undefined) the results were KB-V1 MDR tox 11.6µM, Giardia kill inactive, MCF10A rereplic inconclusive, S-ASM inh inactive, KB-3-1 tox inactive and SW480 rerep inactive.
`CCOC(=O)c1ccc(Nc2nc(N3CCOCC3)nc(N3CCOCC3)n2)cc1` gave KB-V1 MDR tox inactive, Giardia kill inactive, MCF10A rereplic inconclusive, S-ASM inh inactive, KB-3-1 tox inactive and SW480 rerep inconclusive.
Screening COc1ccc(NC2=Nc3cccc4cccc2c34)cc1OC returned KB-V1 MDR tox inconclusive, Giardia kill inactive, MCF10A rereplic inactive, S-ASM inh inactive, KB-3-1 tox inactive and SW480 rerep inactive.
`CCc1ccc(NC(=O)c2ccc(NC(=O)C3CCCO3)cc2)cc1` (centres undefined) gave KB-V1 MDR tox 23µM, Giardia kill inactive, MCF10A rereplic inactive, S-ASM inh inactive, KB-3-1 tox inactive and SW480 rerep inactive.
For O=C(Nc1ccnn1C1CCN(C(=O)Cc2ccccc2F)CC1)C1CC1 the results were KB-V1 MDR tox inactive, Giardia kill inactive, MCF10A rereplic inactive, S-ASM inh inactive, KB-3-1 tox inactive and SW480 rerep inconclusive.
O=C(Cc1ccc(Cl)cc1)Nc1ccc2oc(=O)ccc2c1 was read as KB-V1 MDR tox inactive, Giardia kill inactive, MCF10A rereplic inactive, S-ASM inh inactive, KB-3-1 tox inactive and SW480 rerep inactive.
For Cc1cccc(CN2CCN(C(c3ccccc3)c3ccc(Cl)cc3)CC2)c1 (centres undefined) the results were KB-V1 MDR tox inconclusive, Giardia kill inactive, MCF10A rereplic 23µM, S-ASM inh inactive, KB-3-1 tox inactive and SW480 rerep inactive.
For Cc1sc(NC(=O)c2ccco2)nc1-c1ccc2c(c1)CC(C)N2C(=O)C1CC1 (centres undefined) the results were KB-V1 MDR tox inconclusive, Giardia kill inactive, MCF10A rereplic 5µM, S-ASM inh inactive, KB-3-1 tox inconclusive and SW480 rerep 6.3µM.
For Cc1c(C(=O)O)cccc1-c1ccc(/C=N/Nc2ccc(Br)cc2)o1 the results were KB-V1 MDR tox inactive, Giardia kill inactive, MCF10A rereplic 18µM, S-ASM inh inactive, KB-3-1 tox inconclusive and SW480 rerep inactive.
O=C(CC1SC(N2CCCC2)=NC1=O)Nc1ccc(C(=O)NCCOc2ccccc2F)cc1 (centres undefined) was read as KB-V1 MDR tox inactive, Giardia kill inactive, MCF10A rereplic inactive, S-ASM inh inactive, KB-3-1 tox inactive and SW480 rerep inactive.
For O=C(CN1CCCc2ccccc21)Nc1cccc(S(=O)(=O)N2CCOCC2)c1 the results were KB-V1 MDR tox inactive, Giardia kill inactive, MCF10A rereplic inactive, S-ASM inh inactive, KB-3-1 tox inactive and SW480 rerep inactive.
For O=C(Cc1ccc(F)cc1)Nc1nc(-c2ccc(F)cc2)cs1 the results were KB-V1 MDR tox inactive, Giardia kill inactive, MCF10A rereplic inactive, S-ASM inh inactive, KB-3-1 tox inactive and SW480 rerep inactive.
Screening Cc1cc(C)cc(N2C(N)=NC(N)=NC2c2ccccc2F)c1 (centres undefined) returned KB-V1 MDR tox 16µM, Giardia kill inactive, MCF10A rereplic inactive, S-ASM inh inactive, KB-3-1 tox inconclusive and SW480 rerep inconclusive.
Screening O=C(Nc1cccc(-c2cn3c(n2)SCC3)c1)c1ccc(Br)o1 returned KB-V1 MDR tox inactive, Giardia kill inactive, MCF10A rereplic inactive, S-ASM inh inactive, KB-3-1 tox inactive and SW480 rerep inactive.
COc1ccccc1CCN1CCCC(CN(C)Cc2ccc(OCCO)cc2)C1 (centres undefined) was read as KB-V1 MDR tox inactive, Giardia kill inactive, MCF10A rereplic 21µM, S-ASM inh inactive, KB-3-1 tox inactive and SW480 rerep inconclusive.
Screening CCOc1ccccc1NC(=O)c1c(NC(=O)COc2ccccc2)sc2c1CCCCC2 returned KB-V1 MDR tox inconclusive and KB-3-1 tox 4.6µM.
Screening O=C(O)c1ccc(N/N=C/c2ccc(-c3cc(Cl)ccc3Cl)o2)cc1 returned KB-V1 MDR tox inconclusive, Giardia kill inconclusive, MCF10A rereplic 2.1µM, S-ASM inh inactive, KB-3-1 tox inactive and SW480 rerep 12µM.
`CCN(CC)CCCNc1nc2ccccc2c2nc(-c3ccncc3)nn12` gave KB-V1 MDR tox inconclusive, Giardia kill inactive, MCF10A rereplic inconclusive, S-ASM inh inactive, KB-3-1 tox 18µM and SW480 rerep inconclusive.
Cc1ccc(CCNC(=O)c2cnc3c(-c4ccc(F)cc4)c(C)nn3c2C)cc1 was read as KB-V1 MDR tox inactive and KB-3-1 tox inactive.
Screening COc1cc(OC)c(/C=C/c2nc3ccccc3o2)c(OC)c1 returned KB-V1 MDR tox inactive and KB-3-1 tox inconclusive.
Screening CCOC(=O)c1ccc(NC(=O)Nc2ccon2)cc1 returned KB-V1 MDR tox inconclusive, Giardia kill inactive, MCF10A rereplic 1.3µM, S-ASM inh inactive, KB-3-1 tox 0.581µM and SW480 rerep inconclusive.
`COc1cccc(NC(=O)Nc2nc(-c3ccc(OC)c(OC)c3)cs2)c1` gave KB-V1 MDR tox inconclusive, Giardia kill inactive, MCF10A rereplic 20.6µM, S-ASM inh inactive, KB-3-1 tox 18.4µM and SW480 rerep inactive.
Screening COc1ccccc1NC(=O)CC(c1ccc(OC(C)C)cc1)c1ccccc1OC (centres undefined) returned KB-V1 MDR tox 4.6µM, Giardia kill inactive, MCF10A rereplic inconclusive, S-ASM inh inactive, KB-3-1 tox inactive and SW480 rerep inconclusive.
For COc1cc(OC)cc(C(=O)Nc2nc3ccc(S(C)(=O)=O)cc3s2)c1 the results were KB-V1 MDR tox inconclusive, Giardia kill inactive, MCF10A rereplic inactive, S-ASM inh inactive, KB-3-1 tox inactive and SW480 rerep inactive.
Screening COc1ccc(NS(=O)(=O)c2cc(NC(=O)c3cc(F)c(F)cc3Cl)ccc2N2CCOCC2)cc1 returned KB-V1 MDR tox inactive, Giardia kill inactive, MCF10A rereplic inactive, S-ASM inh inactive, KB-3-1 tox inactive and SW480 rerep inconclusive.

Screens from PubChem BioAssay.
